Only some compounds are listed: those with a hit (about 3.1% of all), similar ones and a draw of the others.
C8 TRAIL sens = sensitizes caspase-8 expressing cells to TRAIL; NB7+C8 cells + TRAIL, ATPlite viability luminescence; inhibition (viability loss, TRAIL sensitization), % at 10 µM; 360,000 compounds, 1% hits; AID 624354;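 active = compounds causing at least 50% loss of cell viability in the single-dose screen, relative to plate controls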
CF NFkB inh = inhibitors of cystic fibrosis induced NF-kB; KKLEB NF-kB-GFP reporter, PAF-induced, GFP fluorescence overnight; inhibition, % at 5 µM; 360,000 compounds, 0.86% hits; AID 588850;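 active = at least 50% inhibition at 5 µM, scaled per plate between neutral and stimulator controls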;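 also: PAF is a Pseudomonas aeruginosa culture filtrate used as stimulus; plate controls were PAF-stimulated DMSO wells for no effect and unstimulated DMSO wells for full effect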
KKLEB cytotox = CF airway cell cytotoxicity counter-screen | KKLEB CF airway cells viability, ATPlite luminescence, overnight; hits give low values; cells stimulated with P. aeruginosa culture filtrate | activity change (cytotoxicity), % at 5 µM | 360,000 compounds, 0.36% hits | AID 602141;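 active = corrected activity change at or below -50% at 5 µM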
HIF-2a block = HIF-2a inhibition; AID 624352; 360,000 compounds, 0.72% hits; 786-0 RCC cells HIF-2a reporter, luciferase luminescence, overnight; inhibition, % at 18.8 µM;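 active = inhibition of the luminescence signal of 40% or more relative to plate controls, in a single-dose primary screen at 18.75 µM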
PPC-1+TRAIL kill = kills PPC-1 cancer cells in the presence of TRAIL. PPC-1 cells + TRAIL, ATPLite viability luminescence. cell killing (% activity), % at 4 µM or 5 µM. 220,000 compounds, 0.41% hits;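 active = cell killing above 50% in the first pass at 4 µM, then a duplicate retest at 5 µM averaging 50% or more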;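 also: plate controls were cells with TRAIL plus DMSO for no effect and medium-only wells lacking cells for full effect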
Peg3 prom inh-1 = inhibitors of Peg3 promoter; HeLa PEG-Prom luciferase reporter, luminescence, overnight; inhibition, % at 20 µM; 360,000 compounds, 1.7% hits; AID 588405;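 active = inhibition of at least 50% at 20 µM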
Peg3 prom inh-2 = confirmation of Peg3 promoter inhibitors | shares compounds with Peg3 prom inh-1 | HeLa PEG-Prom luciferase reporter, luminescence, overnight | inhibition, % at 20 µM | 1,300 compounds, 84% hits;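 active = at 20 µM dose, 40% or more inhibition averaged across four replicates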
The depositor's hits bear a star; · = no result shown.

SMILES | C8 TRAIL sens | CF NFkB inh | KKLEB cytotox | HIF-2a block | PPC-1+TRAIL kill | Peg3 prom inh-1 | Peg3 prom inh-2
O=C(c1ccoc1)N1CCN(c2cc(-c3cccnc3)nc3cc(-c4cccc(Cl)c4)nn23)CC1 | 34.2 | 4.3 | -1.4 | -5.7 | · | 54.1* | 28.6
O=c1c2c3c(sc2nc(N2CCNCC2)n1CCc1ccccc1)CCCCC3 | 39.0 | 7.2 | -15.5 | -19.5 | 22.4 | 105.4* | 96.0*
CC1(C)C(=O)C=CC(=O)C(C)(C)C(=O)C=CC(=O)C(C)(C)C2=CC=C(O2)C(C)(C)C(=O)C=CC1=O | 15.6 | 46.4 | -8.6 | 1.6 | · | 106.1* | 99.8*
Cc1ccc([C@H]2N[C@]3(CCCN(Cc4ccc(F)cc4)C3=O)[C@H]3C(=O)N(C)C(=O)[C@@H]23)cc1 | 7.4 | -16.4 | -0.7 | -9.0 | · | 18.6 | ·
Cc1cc(C)nc(NC(=O)c2c(F)c(F)c(F)c(C(=O)Nc3cc(C)cc(C)n3)c2F)c1 | -5.0 | 11.9 | -29.4 | 32.4 | · | 90.5* | 72.3*
COc1cccc(NC(=O)N(C)C[C@H]2Oc3cc(Br)ccc3S(=O)(=O)N([C@H](C)CO)C[C@H]2C)c1 | -4.7 | -1.0 | 1.1 | 6.3 | · | 12.2 | ·
COc1cc(OC)cc(C(=O)N2CCN(C3CCC(C)CC3)CC2)c1 (configuration not stated) | -3.2 | 12.7 | 6.1 | 9.0 | · | -2.4 | ·
CCc1ccc(/C=C2\SC(=S)N(CCCC(=O)Nc3cc(C)on3)C2=O)cc1 | -10.3 | -12.3 | 5.7 | 76.9* | · | 71.6* | 66.1*
COc1ccc(CN2CCN(C(=O)c3cc(-c4cccnc4)nc4ccc(Cl)cc34)CC2)c(OC)c1OC | 2.5 | 1.5 | -22.3 | 11.5 | 23.2 | 93.8* | 55.8*
CC(=O)N1CCN(c2cc(-c3ccccc3)nc3cc(-c4cccc(Cl)c4)nn23)CC1 | 35.2 | 6.2 | -1.4 | -26.7 | · | 54.8* | 57.7*
CC(C)CC1C(=O)N(Cc2cn(CCC3OCCO3)nn2)CCS(=O)(=O)N1Cc1ccc(-c2ccc(F)cc2)cc1 (configuration not stated) | 11.1 | 13.6 | 1.8 | 1.5 | · | 50.2* | 55.3*
COC(=O)c1ccc(OCC2c3cc(OC)c(OC)cc3CCN2C(=O)c2ccco2)cc1 (configuration not stated) | 17.6 | 14.1 | -23.2 | 0.3 | 10.4 | 60.1* | 44.6*
Fc1cccc(CCN2CCNC[C@@H]2Cc2ccccc2)c1 | 3.4 | -12.0 | -9.3 | 3.5 | · | -0.6 | ·
COc1cc(C(=O)NCC2CCCN2S(=O)(=O)c2cccs2)cc(OC)c1OC (configuration not stated) | -11.6 | -14.2 | 0.2 | 5.4 | · | -8.1 | ·
Cc1ccc(F)cc1C(=O)N1CCCC1(C)C(=O)NCC(C)C (configuration not stated) | -10.6 | 12.9 | 0.8 | 10.1 | · | 8.1 | ·
CCOC(=O)c1cc2c(=O)n3ccccc3nc2n(CCOC)c1=NC(=O)c1c(-c2c(F)cccc2Cl)noc1C | 3.6 | -30.0 | -7.9 | 29.8 | 2.2 | 53.2* | 29.8
Cc1cc(/C=c2/sc3nc4ccccc4n3c2=O)c(C)n1-c1ccccn1 | 79.7* | 9.5 | -54.4* | 74.7* | 4.9 | 74.7* | 88.3*
O=C(CCn1cnc(-c2ccccc2)c1-c1ccccc1)N/N=C/c1ccccc1O | 2.9 | 17.4 | -1.2 | 22.0 | -8.9 | 55.6* | 69.7*
COc1cc(Nc2c3ccccc3nc3ccccc23)cc(OC)c1OC | 18.0 | -96.3 | 4.8 | 46.2* | · | 107.5* | 99.1*
N/C(=N\OC(=O)c1ccco1)c1cccnc1 | -0.5 | -10.1 | 4.2 | -109.0 | -12.5 | -31.6 | ·
C/C(=N\NC(=O)c1c(C)nc2ccccn12)c1ccc(O)cc1O | 12.6 | 1.0 | 2.5 | 4.6 | · | 52.0* | 59.9*
COC(=O)C1=C2SCC(=O)N2C(N)=C(C#N)C1 | 6.3 | -0.8 | -10.5 | 13.4 | 3.0 | 10.3 | ·
Cc1cnn(C(=O)c2cc(-c3ccccn3)nc3ccc(Cl)cc23)c1 | -1.7 | -1.1 | 3.1 | 10.7 | 35.8 | 3.9 | ·
c1ccc(CCCNCCCn2cnc3c(OCc4ccccc4)ncnc32)cc1 | 17.8 | 0.6 | 9.7 | -16.5 | · | 56.1* | 83.3*
CC(C)(C)c1ccc(S(=O)(=O)N2CCN(C(=O)C3=COCCO3)CC2)cc1 | -3.8 | 32.9 | -5.6 | 14.2 | · | 10.3 | ·
SMILES | C8 TRAIL sens | CF NFkB inh | KKLEB cytotox | HIF-2a block | PPC-1+TRAIL kill | Peg3 prom inh-1 | Peg3 prom inh-2
Cc1c(NC(=O)c2ccc(CC(C)C)o2)c(=O)n(-c2ccccc2)n1C | 6.9 | 5.6 | 5.2 | 10.0 | · | 1.2 | ·
O=[N+]([O-])c1cc(-c2csc(NCCc3nc4cc(C(F)(F)F)ccc4n3CCCO)n2)ccc1Cl | 15.8 | -17.8 | -9.7 | -3.8 | · | 54.0* | 20.4
Cc1cc(C=C2C(=O)c3ccccc3C2=O)c(C)n1-c1ccccc1 | 77.6* | -24.3 | -10.2 | 55.8* | 5.3 | 69.1* | 64.8*
Cn1nc2c3cc(F)ccc3n(Cc3ccc(F)cc3)cc-2c1=O | -11.6 | 7.7 | -1.1 | 17.6 | · | 31.2 | ·
COc1ccc(C(O)(CCC(C)C)C(CN2CCOCC2)c2ccccc2)cc1 (configuration not stated) | 3.7 | 10.8 | -3.9 | 10.0 | · | 59.4* | 47.0*
Cc1ccc(NC(=O)c2nc[nH]c2C(=O)NCCCCCCNC(=O)c2[nH]cnc2C(=O)Nc2ccc(C)cc2)cc1 | 15.5 | 4.3 | 3.7 | 1.4 | · | 45.7 | ·
CCN(CC)S(=O)(=O)c1ccc(NC(=O)C2CC(=O)N(c3ccc4c(c3)OCCO4)C2)cc1 (configuration not stated) | -15.4 | 15.4 | 1.6 | 15.1 | · | -31.6 | ·
C[C@@H](NCCCn1cnc2c(OCc3ccccc3)ncnc21)c1cccc2ccccc12 | 1.6 | 17.1 | -18.9 | -22.7 | · | 91.9* | 86.2*
O=C1/C(=C/c2ccccc2Cl)SC(=S)N1CCCC(=O)N(CCO)c1ccccc1 | 23.6 | 13.2 | 2.1 | 70.8* | · | 66.7* | 90.9*
CC(C)N1CCC(C)(C(=O)Nc2ccc(Cl)c(Cl)c2)C1 (configuration not stated) | 9.8 | -1.7 | -10.0 | -0.9 | · | 3.0 | ·
CCOCCCNc1ncnc2c1nc1n2CCCC1 | -3.2 | 5.7 | 8.4 | -7.6 | · | -10.4 | ·
Cc1cc(N2CCCC2=O)ccc1S(=O)(=O)NC1CCCCC1 | 6.4 | 7.7 | -7.1 | 7.8 | · | 7.6 | ·
O=C(O)C(Cc1cccs1)c1cccs1 (configuration not stated) | 19.1 | 20.2 | 7.2 | 2.9 | · | 19.0 | ·
CCOc1ccc(NC(=O)CN(C)C(=O)c2c(-c3c(F)cccc3Cl)noc2C)cc1OCC | -6.6 | 7.9 | -19.8 | 2.1 | · | 5.0 | ·

Screens from PubChem BioAssay.
